Each structure is given as a SMILES string. Results filed as inconclusive are left out. Where a call stands in place of a potency, no number is given. Where a structure was tested more than once in an assay, its records may differ in their call. Calls of active or inactive are those of the source. Calls follow the shape of the dose curve; as a rule, active = well fitted cell-killing curve with a large enough effect in the repeat runs; inconclusive = weak or mixed curves, or effect the other way; inactive = flat fitted curve, though single readings scatter.
Potency is read from the fitted curve at half-maximal effect.

The nature of this assay: qHTS assay to identify small molecule agonists of the TGF-beta/Smad signaling pathway - cell viability counter screen (AID 1346829). Also: nearly all actives have a fitted effect of over 45% in size. The conditions noted are these: SBE-bla HEK293T viability, CellTiter-Glo luminescence, 5 h; series mostly up to 76.8 µM. The source says:
National Center for Advancing Translational Sciences [NCATS]
NIH Chemical Genomics Center [NCGC]
U.S. Environmental Protection Agency [EPA]
National Institutes of Environmental Health Sciences [NIEHS]
National Toxicology Program [NTP]
U.S. Food and Drug Administration [FDA]
Transforming growth factor beta (TGF-beta) superfamily consists of a large number of structurally related dimeric proteins that act as hormones or local mediators in regulating a wide range of biological functions. This superfamily includes TGF-betas themselves, the bone morphogenetic proteins (BMPs) and the activins. These ligands induce oligomerization of serine/threonine receptor kinases and phosphorylate the cytoplasmic signaling molecules of Smad protein family. CellSensor SBE-bla HEK 293T cell line (Life Technologies, Carlsbad, CA), responsive to TGF-beta was used to screen Tox21 10K compound library for identification of agonists/antagonists of the Smad signaling pathway. This cell line contains a beta-lactamase reporter gene under control of the Smad binding element (SBE) stably integrated into HEK 293T cells. Also cytotoxicity of the compounds was tested in parallel by measuring the cell viability using CellTiter-Glo assay system in the same wells.
Tox21 Assay Protocol Summary:
SBE-bla HEK 293T cells were dispensed at 4,000/well in 6 uL of assay medium into black wall/clear-bottom 1536-well plates using a Multidrop Combi (ThermoFisher Scientific, Waltham, MA) dispenser. After the assay plates were incubated at 37 C and 5% CO2 for an overnight, 23 nL of compounds dissolved in DMSO, positive controls or DMSO only was transferred to the assay plate by a Pintool station (Kalypsys, San Diego, CA). The assay plates were incubated at 37 C and 5% CO2 for 5 hr. One uL of LiveBLAzer B/G FRET substrate (Life Technologies) was added using a Flying Reagent Dispenser (FRD, Aurora Discovery, San Diego, CA) and the plates were incubated at room temperature for 2 hr. Fluorescence intensity (405 nm excitation, 460 nm and 530 nm emissions) was measured using an Envision plate reader (PerkinElmer, Shelton, CT). For cytotoxicity read, 4 uL of CellTiter-Glo reagent (Promega Corporation, Madison, WI) was added to each well of the assay plates using FRD. After 30min incubation at room temperature, the luminescence intensity was measured using ViewLux plate reader (PerkinElmer).
On the technique in general: Quantitative high-throughput screening tests each substance at several concentrations.
Regarding `O=C(N/N=C/c1ccccc1O)c1ccncc1`, the Potency entry was “inactive”.
With `O=C1C=CC(=O)N1c1ccc(Cc2ccc(N3C(=O)C=CC3=O)cc2)cc1`, the Potency is 61.6 µM (active).
`O=C1CCCc2c1cc1ccc3cccc4ccc2c1c34`: the Potency result is “inactive”.
For the compound `COc1cc(-c2nc(NC(=O)c3cc4cc(C)cc(C)c4n3CC(=O)O)sc2CCC2CCCCC2)c(OC)cc1Cl`, the Potency was 28.3 µM (active).
`Cc1[nH]nc2c1N=C(c1ccccc1Cl)c1cc([N+](=O)[O-])ccc1N2`: the Potency was 4.36 µM (active).
Regarding `CC(C)(C)c1ccc(C(=O)O)cc1`, the Potency result is “inactive”.
The same measure for `CCOC(=O)O[C@H](C)OC(=O)c1ccc2c(c1)cc(C(=O)NC1CCN(C(C)C)CC1)n2Cc1cc(-c2ccc(Cl)s2)on1`: 45.8 µM (active); for `Oc1ccc(N=Nc2ccccc2)cc1`: “inactive”; for `c1ccc(CSCc2ccccc2)cc1`: “inactive”.
Turning to `Cc1cccc(CN2CCN(C(c3ccccc3)c3ccc(Cl)cc3)CC2)c1` (stereo not given), the Potency result is “inactive”.
For the compound `NC(=O)NS(=O)(=O)c1ccc(N)cc1`, the Potency result is “inactive”.
The same measure for `Cc1onc(-c2c(Cl)cccc2Cl)c1C(=O)N[C@@H]1C(=O)N2[C@@H]1SC(C)(C)[C@@H]2C(=O)O`: “inactive”; for `C/C=C(\C)C(=O)OCc1ccccc1`: “inactive”; for `Clc1ccccc1C(c1ccccc1)(c1ccccc1)n1ccnc1`: 34.7 µM (active) and inactive.
The same measure for `Cc1cc(O)c(Cl)c(C)c1Cl`: “inactive”.
For `Cn1cc(C(=O)[C@@H]2CCc3nc[nH]c3C2)c2ccccc21` the value was “inactive”.
As to `CCCCCCCCCCCC[N+](C)(C)CCCCCCCCCCCC`, the Potency is 34.7 µM (active).
The same measure for `Oc1ccc(Cl)cc1Sc1cc(Cl)ccc1O`: “inactive”; for `CCCC(C)c1ccccc1O` (stereo not given): “inactive”.
The same measure for `CCCCCCC[N+](CC)(CC)CCCCc1ccc(Cl)cc1`: “inactive”.
For the compound `Cc1ccc(-n2nc(C(C)(C)C)cc2NC(=O)Nc2ccc(OCCN3CCOCC3)c3ccccc23)cc1`, the Potency result is “inactive”.
The same measure for `CCC1=C[C@@H]2CN(C1)Cc1c([nH]c3ccccc13)[C@@](C(=O)OC)(c1cc3c(cc1OC)N(C)[C@H]1[C@@](O)(C(=O)OC)[C@H](OC(C)=O)[C@]4(CC)C=CCN5CC[C@]31[C@@H]54)C2`: “inactive”; for `CC(C)(C)CC(C)(C)c1ccc(OCCOCC[N+](C)(C)Cc2ccccc2)cc1`: 43.6 µM (active); for `CC(=O)SC[C@@H](Cc1ccccc1)C(=O)NCC(=O)OCc1ccccc1`: “inactive”.
For `CCC(CN)=C(c1ccccc1)c1ccccc1` the value was “inactive”; for `CCC(C)(C)C1CCCCC1OC(C)=O` (stereo not given), “inactive”; for `O=C1Cc2cc(CCN3CCN(c4nsc5ccccc45)CC3)c(Cl)cc2N1`, “inactive”.
Take `OCCN(CCO)c1nc(N2CCCCC2)c2nc(N(CCO)CCO)nc(N3CCCCC3)c2n1`: the Potency result is “inactive”.
For `Cc1nc(-c2ccc3c(c2)CCN(CCC2CCC(NC(=O)/C=C/c4ccc(F)cc4)CC2)CC3)no1` (stereo not given) the value was “inactive”.
`Nc1nc2ccccc2n1Cc1ccc(F)cc1`: the Potency result was “inactive”.
For `CCCC(=O)OC[C@@H](OC(=O)CCC)[C@@H](OC(=O)CCC)[C@H](Cn1c2nc(=O)[nH]c(=O)c-2nc2cc(C)c(C)cc21)OC(=O)CCC`, the Potency entry is “inactive”.
The same measure for `CCN(CC)CCNC(=O)c1c(C)[nH]c(/C=C2\C(=O)Nc3ccc(F)cc32)c1C`: “inactive”; for `CCCCCCCCCCCCCCCC(=O)OC[C@H](O)[C@H]1OC(=O)C(O)=C1O`: “inactive”; for `CCCCCCCC/C=C\CCCCCCCCOCCO`: 63.7 µM (active).
The same measure for `CS(=O)(=O)CCNCc1ccc(-c2ccc3ncnc(Nc4ccc(OCc5cccc(F)c5)c(Cl)c4)c3c2)o1`: “inactive”; for `CCCCN1C(=O)[C@@H]([C@H](O)C2CCCCC2)NC(=O)C12CCN(Cc1ccc(Oc3ccc(C(=O)O)cc3)cc1)CC2`: “inactive”.
For `O=c1[nH]cnc2nc[nH]c12` the value was “inactive”.
On to `CCCCCCCC/C=C/CCCCCCCC1=NCCN1CCO`, for which the Potency result was “inactive”.
On to `CCN(C(=O)c1cc(C)cc(OC[C@H](C)Nc2ccncc2)c1)C(C)C`, for which the Potency result was “inactive”.
The same measure for `Cc1c(C)c2c(c(C)c1O)CCC(C)(COc1ccc(CC3SC(=O)NC3=O)cc1)O2` (stereo not given): “inactive”.

(Values after PubChem BioAssay (Tox21).)
